Source: the supplement of paper PMC10981050
Where “and” joins values, the source holds several entries; their conditions need not be identical. Identical values can stand only once. Counter-ions that a name gives are not always drawn.

What was measured:
Experiment in all cases: cell viability relative to vehicle control; higher = less cytotoxic
Details in all cases: 10 µM
[1] = test system: K562
Summary of the method: (§1)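 Mutant clones made by CRISPR editing and their isogenic wild-type counterparts, from four leukaemia lines, were exposed to a single 10 µM dose of each library compound for 48 h. The supernatant was then removed and CellTiter-Glo luminescence was read. Viability was reported as percent of the on-plate vehicle control.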

[2] = test system: MARIMO
Summary of the method: as §1

[3] = test system: MOLM14
Summary of the method: as §1

[4] = test system: OCI-AML2
Summary of the method: as §1

Row | Structure (SMILES) | cell viability ([1]; SRSF2 genotype: SRSF2 P95H/wt) | cell viability ([1]; SRSF2 genotype: SRSF2 wt/wt) | cell viability ([2]; SRSF2 genotype: SRSF2 P95H/wt) | cell viability ([2]; SRSF2 genotype: SRSF2 wt/wt) | cell viability ([3]; SRSF2 genotype: SRSF2 P95H/wt) | cell viability ([3]; SRSF2 genotype: SRSF2 wt/wt) | cell viability ([4]; SRSF2 genotype: P95H/wt) | cell viability ([4]; SRSF2 genotype: wt/wt)
1 | COc1cc2c(NC3CCN(C(C)C)CC3)nc(C3CCCCC3)nc2cc1OCCCN1CCCC1 | 5.7% and 1.99% | 3.43% | 1.5% | 1.11% | 0.34% | 0.42% | 0.27% | 0.2%
2 | Cc1c[nH]c(C=C2C(=O)Nc3ccccc32)c1CCC(=O)O | 91.9% and 93.8% | 91.2% | 95.2% | 92.2% | 32.7% | 28% | 54.2% | 58.1%
3 | CC(C)[C@H](O)C(=O)N[C@@H](C)C(=O)N[C@@H]1C(=O)N(C)CCc2ccccc21 | 106% and 107% | 106% | 96% | 107% | 109% | 105% | 101% | 111%
4 | O=C(Nc1ccccc1-c1cn2c(CN3CC[C@@H](O)C3)csc2n1)c1ccc2ccccc2c1 | 23.9% and 46% | 39.3% | 57.1% | 65% | 72.4% | 80.5% | 65.3% | 64.4%
5 | CC(=O)O[C@H]1C[C@@]2(C)[C@@H](C[C@@H](O)[C@H]3[C@@]4(C)CC[C@@H](O)[C@@H](C)[C@@H]4CC[C@@]32C)/C1=C(\CCC=C(C)C)C(=O)O [Fusidate Sodium] | 101% and 95.3% | 102% | 102% | 104% | 102% | 100% | 94.7% | 108%
6 | CC(=O)Nc1nc2c(Oc3cc(-c4ccc(C(F)(F)F)cc4)ncn3)cccc2s1 | 99.6% and 93% | 88% | 93.3% | 103% | 95.9% | 97.7% | 90.6% | 88.9%
7 | CO[C@@H]1[C@@H](O[C@@H]2O[C@H](C)[C@@H](O[C@H]3C[C@@](C)(O)[C@@H](O)[C@H](C)O3)[C@H](N(C)C)[C@H]2O)[C@@H](CC=O)C[C@@H](C)[C@@H](O[C@H]2CC[C@H](N(C)C)[C@@H](C)O2)/C=C/C=C/C[C@@H](C)OC(=O)C[C@H]1OC(C)=O [Acetylspiramycin (ASPM)] | 87.2% and 93.6% | 89.4% | 91.4% | 90.3% | 84.4% | 90.9% | 83.1% | 76.8%
8 | CO[C@@]1(NC(=O)CSC[C@@H](N)C(=O)O)C(=O)N2C(C(=O)O)=C(CSc3nnnn3C)CS[C@@H]21 [Cefminox Sodium] | 103% | 99% | 105% | 109% | 96% | 106% | 99.4% | 98%
9 | CC(=O)NC[C@H]1CN(c2ccc(N3CCOCC3)c(F)c2)C(=O)O1 [Linezolid (Zyvox)] | 81.9% and 81.7% | 84.3% | 85% | 92.5% | 88.3% | 85.5% | 81.4% | 86.7%
10 | O=C(Nc1cccc(C2=NCCN2)c1)Nc1cccc(C2=NCCN2)c1 [Imidocarb dipropionate] | 98.4% and 92.2% | 95.3% | 91.5% | 103% | 80.2% | 87.7% | 88.6% | 89.4%
11 | O=C1C(=Cc2cccnc2)C(=O)c2ccccc21 | 110% and 102% | 116% | 94.2% | 102% | 89% | 99.4% | 102% | 102%
12 | CN1CCN(Cc2ccc(NC(=O)Nc3ccc(Oc4ccnc(N)n4)cc3)cc2C(F)(F)F)CC1 | 31.7% and 37.7% | 22.2% | 6.8% | 2.68% | 1.79% | 0.67% | 1.64% | 10.3%
13 | C[C@H]1COc2c(N3CCN(C)CC3)c(F)cc3c(=O)c(C(=O)O)cn1c23 [Levofloxacin hydrate] | 93.5% and 91% | 95.8% | 94.3% | 98.4% | 97.2% | 97.9% | 93.3% | 92.1%
14 | CCOC(=O)n1ccn(C)c1=S [Carbimazole] | 107% and 106% | 113% | 110% | 103% | 103% | 111% | 108% | 97.4%
15 | CCCCC(C)(O)C/C=C/[C@H]1[C@H](O)CC(=O)[C@@H]1CCCCCCC(=O)OC (mixture of isomers) [Misoprostol] | 89.4% and 78.1% | 84.4% | 82.6% | 79% | 83.5% | 80.2% | 89.2% | 84%
16 | COc1ccc(-c2cc(=O)c3c(O)cc(O[C@@H]4O[C@H](CO[C@@H]5O[C@@H](C)[C@H](O)[C@@H](O)[C@H]5O)[C@@H](O)[C@H](O)[C@H]4O)cc3o2)cc1 [Linarin] | 107% and 103% | 102% | 95.8% | 101% | 111% | 102% | 103% | 98.7%
17 | C=C1CCC[C@]2(C)Cc3occ(C)c3C[C@@H]12 [Atractylon] | 104% and 98.2% | 97.5% | 98.4% | 99% | 103% | 99.3% | 95% | 98%
18 | CC(C)[N+]1(C)[C@@H]2CC[C@H]1C[C@@H](OC(=O)C(CO)c1ccccc1)C2 (stereo partly drawn) [Ipratropium bromide] | 113% and 109% | 105% | 99.5% | 105% | 99.8% | 105% | 99.1% | 118%

Row | Structure (SMILES) | cell viability ([1]; SRSF2 genotype: SRSF2 P95H/wt) | cell viability ([1]; SRSF2 genotype: SRSF2 wt/wt) | cell viability ([2]; SRSF2 genotype: SRSF2 P95H/wt) | cell viability ([2]; SRSF2 genotype: SRSF2 wt/wt) | cell viability ([3]; SRSF2 genotype: SRSF2 P95H/wt) | cell viability ([3]; SRSF2 genotype: SRSF2 wt/wt) | cell viability ([4]; SRSF2 genotype: P95H/wt) | cell viability ([4]; SRSF2 genotype: wt/wt)
19 | C=C1[C@H](OC(=O)/C=C(\C)CC)C[C@@H](C(C)C)[C@@H]2[C@@H]([C@@H](C)OC(C)=O)C(=O)C[C@@H]12 [Tussilagone] | 83% and 91.6% | 89.5% | 57% | 53.2% | 64.5% | 71.3% | 56.6% | 77.6%
20 | COC(=O)CNC(=O)C(=O)OC | 93% and 96.6% | 96.3% | 89.1% | 90.8% | 92.6% | 94.5% | 56.9% | 64.9%
21 | C=CC(=O)N1CCC[C@@H](n2nc(-c3ccc(Oc4ccccc4)cc3)c3c(N)ncnc32)C1 | 35.9% and 57.5% | 42.9% | 70.9% | 89.1% | 16.5% | 17.8% | 44.3% | 53.1%
22 | C=CCc1cc(OC)c(O)c(C(=O)NCCO)c1 [Alibendol] | 100% and 103% | 103% | 98.2% | 104% | 98.2% | 102% | 100% | 112%
23 | CN(C)c1cc(NC(=O)CNC(C)(C)C)c(O)c2c1CC1CC3C(N(C)C)C(=O)C(C(N)=O)=C(O)C3(O)C(=O)C1=C2O (stereo not drawn) [Tigecycline] | 94.1% | 97.6% | 94.9% | 97.2% | 99.2% | 96.9% | 106% | 95.7%
24 | COC1(c2sc3c(N4CCOCC4)nc(-c4cnc(N)nc4)nc3c2C)COC1 | 40.8% and 45.4% | 40.3% | 47.9% | 38% | 26.3% | 24.1% | 4.68% | 16.4%
25 | CC(/C=C/C=C(\C)C(=O)O[C@@H]1O[C@H](CO[C@@H]2O[C@H](CO)[C@@H](O)[C@H](O)[C@H]2O)[C@@H](O)[C@H](O)[C@H]1O)=C\C=C\C=C(C)\C=C\C=C(/C)C(=O)O[C@@H]1O[C@H](CO[C@@H]2O[C@H](CO)[C@@H](O)[C@H](O)[C@H]2O)[C@@H](O)[C@H](O)[C@H]1O [Crocin] | 101% and 100% | 99.8% | 95.6% | 100% | 95.2% | 102% | 107% | 102%
26 | Fc1ccc(CNc2ncnc3ccc(F)cc23)cc1 [Spautin-1] | 66.5% and 63.9% | 66.7% | 54.7% | 41.1% | 51.3% | 59.4% | 35.6% | 31.5%
27 | Cc1nc(Nc2n[nH]c3c2CN(C(=O)N[C@H](CN(C)C)c2ccccc2)C3(C)C)c2sccc2n1 | 13.2% and 22.6% | 14.3% | 5.65% | 3.34% | 0.49% | 0.42% | 0.9% | 10.7%
28 | CC12CC3CC(C)(C1)CC(N)(C3)C2 [Memantine hydrochloride (Namenda)] | 101% and 93.1% | 93.6% | 88.7% | 98.8% | 89.7% | 101% | 90.3% | 103%
29 | COC(=O)[C@@]1(C)CC[C@]2(C(=O)O)CC[C@]3(C)C(=CC[C@@H]4[C@@]5(C)C[C@H](O)[C@H](O[C@@H]6OC[C@@H](O[C@@H]7O[C@H](CO)[C@@H](O)[C@H](O)[C@H]7O)[C@H](O)[C@H]6O)[C@@](C)(CO)[C@@H]5CC[C@]43C)[C@@H]2C1 [Esculentoside A] | 110% and 105% | 105% | 104% | 108% | 108% | 107% | 96.8% | 105%
30 | CCCCc1nc(C)c(CC(=S)N(C)C)c(=O)n1Cc1ccc(-c2ccccc2-c2nnn[nH]2)cc1 [Fimasartan] | 100% and 107% | 106% | 108% | 109% | 101% | 103% | 106% | 93.1%
31 | CC(=O)CCC=C(C)CCC=C(C)CCC=C(C)CCC=C(C)C [Teprenone] | 94.5% and 91.8% | 92.9% | 80.2% | 95.6% | 86.8% | 96.5% | 77.7% | 84.9%
32 | O=C(Cc1ccc(-c2ccc(OCCN3CCOCC3)cc2)cn1)NCc1ccccc1 | 10.7% and 34.3% | 33% | 6.74% | 9.4% | 1.55% | 2.72% | 4.61% | 8.35%
33 | O=S(=O)(c1ccc2c(c1)C(=NO)c1cc(S(=O)(=O)N3CCCCC3)ccc1-2)N1CCCCC1 | 0.51% and 0.55% | 0.51% | 3.1% | 0.51% | 0.31% | 30.1% | 0.87% | 0.36%
34 | O=C(CCCCCCC(=O)N/N=C/c1ccc(N(c2ccccc2)c2ccccc2)cc1)NO | 38.5% and 60.9% | 54.6% | 65.8% | 18.7% | 1.58% | 1.31% | 0.64% | 1.98%
35 | Nc1ccc(Oc2ccc(-c3ccc(Oc4ccc(N)cc4)cc3)cc2)cc1 [4,4prime-Bis(4-aminophenoxy)biphenyl] | 103% and 98.3% | 110% | 96.9% | 101% | 100% | 102% | 96% | 112%
36 | CNS(=O)(=O)C[C@H]1CC[C@H](N(C)c2[nH]cnc3nccc2-3)CC1 [Oclacitinib maleate] | 95.6% and 99.2% | 103% | 95.5% | 102% | 55.9% | 73% | 77.5% | 72.5%
